# Results from PubChem BioAssay AID2284076 (EPA ToxCast).
# Calls of active or inactive are those of the source. The calls were made as follows: active = hit-call score of the fitted dose curve at least 0.9, where 1 is the maximum; inactive = score below 0.9.
# Biological target: human EphA1 Receptor Tyrosine Kinase, EPHA1 (gene 2041) (UniProt P21709)
# Assay: ERF_FR_ENZ_hEPHA1: Eurofins (ERF) Enzymatic Radiometric [Km ATP] KinaseProfiler LeadHunter Assay for human EphA1 Receptor Tyrosine Kinase
# Protocol: ERF_FR_ENZ_hEPHA1 is a biochemical, single-readout assay that uses extracted gene-proteins in a cell-free assay. Measurements were taken 0.5 hour after chemical dosing in a 96-well plate. See EphA1 Human RTK Kinase Enzymatic HTRF Assay [Km ATP], Cerep.ERF_FR_ENZ_hEPHA1 is an assay component calculated from the ERF_FR_ENZ_hEPHA1 assay. It is designed to measure enzyme activity using a type of enzyme reporter as detected by fluorescence intensity with HTRF technology.Data from the assay component ERF_FR_ENZ_hEPHA1 was analyzed at the assay endpoint, ERF_FR_ENZ_hEPHA1, in the positive analysis fitting direction relative to DMSO as the negative control and baseline of activity. Using a type of enzyme reporter, loss-of-signal activity can be used to understand changes in enzymatic activity as they relate to gene EPHA1. To generalize the intended target to other relatable targets, this assay endpoint is annotated to the kinase intended target family, where the subfamily is receptor tyrosine kinase.
# EphA1 (h) is incubated with 8 mM MOPS pH 7.0, 0.2 mM EDTA, 250 uM […], 10 mM MgAcetate and [gamma-33P]-ATP (specific activity and concentration as required). The reaction is initiated by the addition of the Mg/ATP mix. After incubation for 40 minutes at room temperature, the reaction is stopped by the addition of phosphoric acid to a concentration of 0.5%. […]
# Sequence of human EphA1 Receptor Tyrosine Kinase, EPHA1 (gene 2041) (P21709 whole entry, looked up): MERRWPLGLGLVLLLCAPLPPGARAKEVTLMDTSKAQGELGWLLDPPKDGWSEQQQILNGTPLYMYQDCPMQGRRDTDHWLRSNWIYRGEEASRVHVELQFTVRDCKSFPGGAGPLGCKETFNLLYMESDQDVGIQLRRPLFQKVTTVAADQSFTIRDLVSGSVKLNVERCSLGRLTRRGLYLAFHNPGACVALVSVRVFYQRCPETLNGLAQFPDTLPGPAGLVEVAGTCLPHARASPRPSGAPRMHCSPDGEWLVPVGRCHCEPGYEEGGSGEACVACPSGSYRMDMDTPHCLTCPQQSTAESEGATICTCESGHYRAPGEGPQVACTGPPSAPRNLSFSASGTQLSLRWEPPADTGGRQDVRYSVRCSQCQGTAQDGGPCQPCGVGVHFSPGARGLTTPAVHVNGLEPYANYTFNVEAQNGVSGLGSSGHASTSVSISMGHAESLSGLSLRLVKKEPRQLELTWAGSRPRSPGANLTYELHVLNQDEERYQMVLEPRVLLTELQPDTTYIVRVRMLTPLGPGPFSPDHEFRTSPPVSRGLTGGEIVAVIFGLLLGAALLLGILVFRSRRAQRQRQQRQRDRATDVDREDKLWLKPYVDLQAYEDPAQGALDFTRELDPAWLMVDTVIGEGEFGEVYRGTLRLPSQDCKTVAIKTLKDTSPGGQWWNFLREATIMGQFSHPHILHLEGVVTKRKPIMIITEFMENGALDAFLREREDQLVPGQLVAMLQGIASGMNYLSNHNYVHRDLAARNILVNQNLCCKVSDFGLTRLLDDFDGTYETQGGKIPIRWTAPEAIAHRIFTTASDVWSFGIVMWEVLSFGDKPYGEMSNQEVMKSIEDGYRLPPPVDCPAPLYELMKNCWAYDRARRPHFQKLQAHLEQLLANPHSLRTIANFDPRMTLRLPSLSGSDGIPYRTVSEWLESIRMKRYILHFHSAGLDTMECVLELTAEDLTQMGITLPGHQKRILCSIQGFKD
row,Structure (SMILES),outcome
1,O=C(/C=C/c1ccc(O)cc1)CC(=O)/C=C/c1ccc(O)cc1,inactive
